Assay results: PubChem BioAssay (EPA / NIEHS)
Inconclusive results are not listed. Calls of active or inactive are those of the source. The calls were made as follows: active = hit-call score of the fitted dose curve at least 0.9, where 1 is the maximum; inconclusive = response in the unintended direction; inactive = score below 0.9.

Key:
[1] = biological target: Androgen receptor (Homo sapiens) (UniProt P10275); test: ATG_AR_TRANS: Attagene TRANS-FACTORIAL HepG2 Assay for human Androgen Receptor (AR) (AID 2282973); conditions: HepG2 Attagene TRANS-FACTORIAL AR reporter transcription
Summary of the method: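 HepG2 cells transiently transfected with AR-Gal4 chimera and GAL4-UAS reporter units; chemical exposure 24 h. Reporter mRNA quantified by RT-PCR with fluorescent labelling and capillary electrophoresis; gain-of-signal fitted against DMSO.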

[2] = biological target: human Ephrin type-A Receptor 2 (EphA2), EPHA2 (gene 1969) (UniProt P29317); test: NVS_ENZ_hEphA2: NovaScreen (NVS) Enzymatic Assay for human Ephrin type-A Receptor 2 (EphA2) (AID 2283155)
Summary of the method: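 Enzyme activity of recombinant EphA2 read by fluorescence after mobility-shift separation, 1 h after dosing. Chemicals first tested at 25 uM (duplicate); those passing threshold run as concentration series, top 50 uM, single replicate, relative to DMSO.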

[3] = biological target: rat Acetylcholinesterase (AChE), Ache (gene 83817) (UniProt P37136); test: NVS_ENZ_rAChE: NovaScreen (NVS) Enzymatic Assay for rat Acetylcholinesterase (AChE) (AID 2283233)
Summary of the method: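 Compounds first screened at 25 uM in duplicate, then those passing threshold tested in concentration series up to 50 uM, against AChE from rat brain membranes. Enzyme activity read by absorbance at 0.33 h; inhibition scored versus DMSO.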

[4] = biological target: human AMP-activated Protein Kinase, alpha 1 (AMPKa1), PRKAA1 (gene 5562) (UniProt Q13131); test: NVS_ENZ_hAMPKa1: NovaScreen (NVS) Enzymatic Assay for human AMP-activated Protein Kinase, alpha 1 (AMPKa1) (AID 2283130)
Summary of the method: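 Compounds were screened in duplicate at 25 uM, and those reaching ~30% inhibition were titrated up to 50 uM. The enzyme was recombinant human AMPKα1, and kinase turnover was read by fluorescence/mobility shift 1 h post-dosing as loss of signal versus DMSO.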

[5] = biological target: rat Adenylate Cyclase, Forskolin Stimulated, Adcy5 (gene 64532) (UniProt Q04400); test: NVS_ENZ_rACFSKBinding: NovaScreen (NVS) Enzymatic Assay for rat Adenylate Cyclase, Forskolin Stimulated (AID 2283232)
Summary of the method: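 Chemicals were first tested at 25 uM in duplicate, then hits run as concentration series with top concentration 50 uM. Enzyme source was rat forebrain membranes; radiometric filter read-out after 1 h, referenced to DMSO.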

[6] = biological target: rat Corticotropin Releasing Factor Receptor (CRF), Crhr1 (gene 58959) (UniProt P35353); test: NVS_GPCR_rCRF: NovaScreen (NVS) G Protein-Coupled Receptor Assay for rat Corticotropin Releasing Factor Receptor (CRF) (AID 2283300)
Summary of the method: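 Single-concentration (25 uM, duplicate) radioligand binding on rat cortical membrane preparations, counted by scintillation after 2 h. Activity scored as signal loss relative to DMSO negative control.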

[7] = biological target: human Fibroblast Growth Factor Receptor 1 (FGFR1), FGFR1 (gene 2260) (UniProt P11362); test: NVS_ENZ_hFGFR1: NovaScreen (NVS) Enzymatic Assay for human Fibroblast Growth Factor Receptor 1 (FGFR1) (AID 2283159);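 as to AC50: hits lower the signal so potencies describe inhibitors of the kinase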
Summary of the method: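 Cell-free recombinant kinase with fluorescent substrate, product separated by electrophoretic mobility shift; read 1 hour after dosing, loss of signal relative to DMSO. Initial screen in duplicate at 25 uM, actives followed in concentration series.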

[8] = biological target: human Acetylcholinesterase (AChE), ACHE (gene 43) (UniProt P22303); test: NVS_ENZ_hAChE: NovaScreen (NVS) Enzymatic Assay for human Acetylcholinesterase (AChE) (AID 2283129)
Summary of the method: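 Actives from a duplicate single-point screen (25 uM) were followed up in concentration series. Enzyme activity read by absorbance (colorimetric) 0.33 hour after dosing, cell-free, normalized to DMSO, with loss of signal scored.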

[9] = biological target: human Matrix Metalloproteinase-1 (MMP1), MMP1 (gene 4312) (UniProt P03956); test: NVS_ENZ_hMMP1: NovaScreen (NVS) Enzymatic Assay for human Matrix Metalloproteinase-1 (MMP1) (AID 2283181)
Summary of the method: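 Cell-free fluorescent substrate assay of human MMP1, read after 1 h. A single 25 uM duplicate screen was followed by concentration series to a maximum of 50 uM for actives meeting threshold; inhibition analysed against DMSO baseline.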

[10] = biological target: rat CYP1A2, Cyp1a2 (gene 24297) (UniProt P04799); test: NVS_ADME_rCYP1A2: NovaScreen (NVS) CYP450-related Enzyme Activity (ADME) Assay for rat CYP1A2 (AID 2283115)
Summary of the method: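 Primary testing ran in duplicate at 10 uM, with actives re-tested across concentration series. Fluorescence intensity from substrate turnover by recombinant protein, measured 1 hour post-dosing, with signal loss scored against acetonitrile vehicle.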

[11] = test system: rat Monoamine Oxidase, MAO-A, Central (MAOAC), gene 29253; test: NVS_ENZ_rMAOAC: NovaScreen (NVS) Enzymatic Assay for rat Monoamine Oxidase, MAO-A, Central (MAOAC) (AID 2283243);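 also: potency refers to inhibition seen as signal drop below DMSO baseline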
Summary of the method: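 Scintillation read-out of MAO-A activity in rat brain lysate, 1.5 h post-dosing. Primary single-concentration screen: 25 uM, duplicate; actives re-tested in concentration series. DMSO = negative control/baseline.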

[12] = biological target: human Aurora Kinase A - serine/threonine-protein Kinase 6 (AurA), AURKA (gene 6790) (UniProt O14965); test: NVS_ENZ_hAurA: NovaScreen (NVS) Enzymatic Assay for human Aurora Kinase A - serine/threonine-protein Kinase 6 (AurA) (AID 2283142)
Summary of the method: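 Recombinant human AurA activity read by fluorescence after mobility-shift separation of product from substrate; 1 hour incubation. Chemicals first run in duplicate at 25 uM, then concentration series to 50 uM if over threshold; fitted relative to DMSO.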

[13] = biological target: human Raf-1 Proto-Oncogene, serine/threonine Kinase (RAF1), RAF1 (gene 5894) (UniProt P04049); test: NVS_ENZ_hRAF1: NovaScreen (NVS) Enzymatic Assay for human Raf-1 Proto-Oncogene, serine/threonine Kinase (RAF1) (AID 2283216)
Summary of the method: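 Single-point screening at 25 uM (duplicate), followed by singleton concentration-response to 50 uM maximum for chemicals exceeding threshold. Enzyme activity from fluorescent substrate-product mobility-shift separation after 1 h, relative to DMSO.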

[14] = biological target: rat Monoamine Oxidase, MAO-B, Central (MAOBC), Maob (gene 25750) (UniProt P19643); test: NVS_ENZ_rMAOBC: NovaScreen (NVS) Enzymatic Assay for rat Monoamine Oxidase, MAO-B, Central (MAOBC) (AID 2283238)
Summary of the method: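 Cell-free radiometric assay, rat brain lysate. Read-out: scintillation counts, 1.17 h post-dosing. Screen 25 uM in duplicate; actives (e.g. ≥30% inhibition) then singleton concentration-response, max 50 uM. Activity loss fitted relative to DMSO.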

[15] = biological target: rat Monoamine Oxidase, MAO-B, Peripheral (MAOBP), Maob (gene 25750) (UniProt P19643); test: NVS_ENZ_rMAOBP: NovaScreen (NVS) Enzymatic Assay for rat Monoamine Oxidase, MAO-B, Peripheral (MAOBP) (AID 2283242)
[16] = biological target: Norway rat Vesicular Monoamine Transporter (VMAT2), neurotransmitter transporter, Slc18a2 (gene 25549) (UniProt Q01827); test: NVS_TR_rVMAT2: NovaScreen (NVS) Transporter Assay for Norway rat Vesicular Monoamine Transporter (VMAT2), neurotransmitter transporter (AID 2283376);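 also: actives lower the bound radioligand signal below the DMSO level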
Summary of the method: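 Filter-based scintillation counting of radioligand bound to rat forebrain-derived VMAT2 protein, cell-free, 1 h post-dose. Signal loss relative to DMSO control scored; single-concentration duplicate screen (25 uM) followed by concentration-response testing of actives.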

[17] = ATG_M_32_XSP2: Attagene TRANS-FACTORIAL Multi-Species (XSP2) HepG2 Assay for M19 Transcription Factor (Internal Marker) (AID 2283826)
Summary of the method: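 HepG2 cells transiently transfected with GAL4-UAS reporter units; XSP2 panel included 3 nM 6-alpha-fluorotestosterone and 1.5 nM norgestrel for androgen receptor stimulation. Reporter mRNA read 24 h post-dosing by RT-PCR/capillary electrophoresis; fitted upward versus DMSO.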

[18] = biological target: human Tyrosine Protein Kinase Receptor Tie-2 (Tie2), TEK (gene 7010) (UniProt Q02763); test: NVS_ENZ_hTie2: NovaScreen (NVS) Enzymatic Assay for human Tyrosine Protein Kinase Receptor Tie-2 (Tie2) (AID 2283225)
Summary of the method: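 Substrate and product were separated by mobility shift and detected by fluorescence after a 1-hour reaction with recombinant Tie2. Chemicals passing a 25 uM single-point screen were titrated to a maximum of 50 uM. Results were normalized to DMSO baseline.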

[19] = biological target: human Protein Tyrosine Phosphatase Receptor Type C (PTPRC), PTPRC (gene 5788) (UniProt P08575); test: NVS_ENZ_hPTPRC: NovaScreen (NVS) Enzymatic Assay for human Protein Tyrosine Phosphatase Receptor Type C (PTPRC) (AID 2283212)
Summary of the method: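 Absorbance-based phosphatase activity of human PTPRC protein extracted from yeast was measured 1 h post-dosing. Compounds first tested at 25 uM in duplicate, then those passing threshold in singleton concentration series to 50 uM.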

[20] = biological target: human Phosphatase and Tensin Homolog (PTEN), PTEN (gene 5728) (UniProt P60484); test: NVS_ENZ_hPTEN: NovaScreen (NVS) Enzymatic Assay for human Phosphatase and Tensin Homolog (PTEN) (AID 2283203)
Summary of the method: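 Loss of fluorescent product signal after mobility-shift separation reports PTEN activity, recombinant human enzyme, 1 h after compound addition. Single 25 uM duplicate screen, then concentration-response on actives; DMSO baseline.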

[21] = biological target: Voltage-dependent N-type calcium channel subunit alpha-1B (Rattus norvegicus) (UniProt Q02294); test: NVS_IC_rCaChN: NovaScreen (NVS) Ion Channel Assay for rat Calcium Channel, Type N (CaChN) (AID 2283317)

Chain of rat Acetylcholinesterase (AChE), Ache (gene 83817) (P37136 whole entry, looked up): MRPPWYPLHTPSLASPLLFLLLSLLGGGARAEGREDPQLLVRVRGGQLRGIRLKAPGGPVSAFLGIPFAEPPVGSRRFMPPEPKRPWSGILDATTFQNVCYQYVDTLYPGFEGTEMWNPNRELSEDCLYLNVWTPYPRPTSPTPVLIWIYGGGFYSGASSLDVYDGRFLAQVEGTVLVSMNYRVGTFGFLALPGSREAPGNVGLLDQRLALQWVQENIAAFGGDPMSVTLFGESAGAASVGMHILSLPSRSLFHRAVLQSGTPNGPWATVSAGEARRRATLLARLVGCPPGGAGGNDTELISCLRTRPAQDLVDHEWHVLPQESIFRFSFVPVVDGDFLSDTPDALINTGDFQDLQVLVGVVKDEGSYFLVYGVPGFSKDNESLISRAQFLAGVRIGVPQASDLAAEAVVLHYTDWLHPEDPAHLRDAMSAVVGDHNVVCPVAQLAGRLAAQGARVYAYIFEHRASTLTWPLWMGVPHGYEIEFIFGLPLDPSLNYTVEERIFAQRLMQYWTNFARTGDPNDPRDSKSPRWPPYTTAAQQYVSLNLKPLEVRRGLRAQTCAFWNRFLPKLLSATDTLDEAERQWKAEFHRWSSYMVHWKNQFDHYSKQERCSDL
Chain of human Fibroblast Growth Factor Receptor 1 (FGFR1), FGFR1 (gene 2260) (P11362 whole entry, looked up): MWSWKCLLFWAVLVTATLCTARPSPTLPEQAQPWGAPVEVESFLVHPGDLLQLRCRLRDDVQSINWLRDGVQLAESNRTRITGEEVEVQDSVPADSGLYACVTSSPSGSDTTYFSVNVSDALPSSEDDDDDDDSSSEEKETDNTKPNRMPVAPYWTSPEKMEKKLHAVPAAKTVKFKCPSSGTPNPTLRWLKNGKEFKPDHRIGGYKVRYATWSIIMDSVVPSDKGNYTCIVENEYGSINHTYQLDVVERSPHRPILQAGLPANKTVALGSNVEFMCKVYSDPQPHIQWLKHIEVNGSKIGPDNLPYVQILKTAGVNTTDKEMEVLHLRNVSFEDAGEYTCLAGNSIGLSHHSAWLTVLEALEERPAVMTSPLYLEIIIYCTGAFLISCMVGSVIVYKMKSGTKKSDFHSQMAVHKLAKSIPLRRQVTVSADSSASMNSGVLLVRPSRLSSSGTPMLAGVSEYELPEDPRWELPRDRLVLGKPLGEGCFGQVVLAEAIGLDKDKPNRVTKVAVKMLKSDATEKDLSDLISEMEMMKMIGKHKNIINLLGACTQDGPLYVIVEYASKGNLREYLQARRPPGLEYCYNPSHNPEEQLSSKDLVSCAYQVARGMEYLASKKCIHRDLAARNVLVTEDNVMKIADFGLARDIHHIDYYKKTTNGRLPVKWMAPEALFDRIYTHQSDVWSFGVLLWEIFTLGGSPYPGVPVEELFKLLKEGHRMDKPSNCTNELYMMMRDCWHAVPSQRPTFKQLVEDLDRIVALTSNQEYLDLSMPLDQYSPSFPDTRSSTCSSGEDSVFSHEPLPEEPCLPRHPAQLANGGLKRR
Chain of Androgen receptor (Homo sapiens) (P10275 whole entry, looked up, the tested form may be a part): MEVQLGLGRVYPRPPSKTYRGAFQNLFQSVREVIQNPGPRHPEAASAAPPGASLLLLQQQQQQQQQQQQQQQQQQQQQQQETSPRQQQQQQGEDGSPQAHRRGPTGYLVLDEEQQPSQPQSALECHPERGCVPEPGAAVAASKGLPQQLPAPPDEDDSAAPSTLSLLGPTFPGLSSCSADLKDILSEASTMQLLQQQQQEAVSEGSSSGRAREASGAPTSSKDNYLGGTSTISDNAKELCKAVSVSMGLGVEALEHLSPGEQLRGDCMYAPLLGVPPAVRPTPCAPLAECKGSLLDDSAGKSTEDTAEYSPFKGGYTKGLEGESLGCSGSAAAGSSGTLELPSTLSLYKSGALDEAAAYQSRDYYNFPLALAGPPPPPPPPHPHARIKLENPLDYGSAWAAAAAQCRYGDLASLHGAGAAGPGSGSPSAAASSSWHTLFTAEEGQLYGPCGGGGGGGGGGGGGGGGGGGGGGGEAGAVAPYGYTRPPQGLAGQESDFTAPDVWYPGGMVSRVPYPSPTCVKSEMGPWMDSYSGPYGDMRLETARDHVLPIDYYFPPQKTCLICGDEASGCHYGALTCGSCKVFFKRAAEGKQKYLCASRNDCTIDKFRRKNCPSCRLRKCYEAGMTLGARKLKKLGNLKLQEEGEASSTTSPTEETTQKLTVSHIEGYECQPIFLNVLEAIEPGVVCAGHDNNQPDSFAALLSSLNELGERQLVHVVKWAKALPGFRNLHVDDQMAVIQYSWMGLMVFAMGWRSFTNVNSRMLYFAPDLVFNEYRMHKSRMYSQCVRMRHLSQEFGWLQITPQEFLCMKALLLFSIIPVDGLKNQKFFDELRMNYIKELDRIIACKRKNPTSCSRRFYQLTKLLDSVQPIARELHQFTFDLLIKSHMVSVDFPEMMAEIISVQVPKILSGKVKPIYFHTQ
Chain of human Raf-1 Proto-Oncogene, serine/threonine Kinase (RAF1), RAF1 (gene 5894) (P04049 whole entry, looked up): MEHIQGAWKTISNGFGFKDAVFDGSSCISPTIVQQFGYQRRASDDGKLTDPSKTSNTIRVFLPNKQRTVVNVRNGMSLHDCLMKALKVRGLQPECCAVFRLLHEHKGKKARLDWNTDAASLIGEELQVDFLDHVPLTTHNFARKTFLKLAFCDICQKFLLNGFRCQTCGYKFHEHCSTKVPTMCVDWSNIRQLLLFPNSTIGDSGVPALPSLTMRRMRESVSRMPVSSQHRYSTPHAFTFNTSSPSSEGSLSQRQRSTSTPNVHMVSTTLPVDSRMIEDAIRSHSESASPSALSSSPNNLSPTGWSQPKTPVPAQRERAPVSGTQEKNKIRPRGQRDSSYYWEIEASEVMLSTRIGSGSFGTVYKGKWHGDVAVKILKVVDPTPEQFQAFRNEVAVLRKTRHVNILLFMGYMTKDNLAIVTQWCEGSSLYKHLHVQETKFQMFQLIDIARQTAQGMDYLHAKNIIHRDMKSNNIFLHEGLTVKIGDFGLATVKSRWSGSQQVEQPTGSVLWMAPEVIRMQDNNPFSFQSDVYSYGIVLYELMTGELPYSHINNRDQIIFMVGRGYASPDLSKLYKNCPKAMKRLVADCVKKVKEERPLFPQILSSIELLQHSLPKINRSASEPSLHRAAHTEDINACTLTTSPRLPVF
Chain of Norway rat Vesicular Monoamine Transporter (VMAT2), neurotransmitter transporter, Slc18a2 (gene 25549) (Q01827 whole entry, looked up): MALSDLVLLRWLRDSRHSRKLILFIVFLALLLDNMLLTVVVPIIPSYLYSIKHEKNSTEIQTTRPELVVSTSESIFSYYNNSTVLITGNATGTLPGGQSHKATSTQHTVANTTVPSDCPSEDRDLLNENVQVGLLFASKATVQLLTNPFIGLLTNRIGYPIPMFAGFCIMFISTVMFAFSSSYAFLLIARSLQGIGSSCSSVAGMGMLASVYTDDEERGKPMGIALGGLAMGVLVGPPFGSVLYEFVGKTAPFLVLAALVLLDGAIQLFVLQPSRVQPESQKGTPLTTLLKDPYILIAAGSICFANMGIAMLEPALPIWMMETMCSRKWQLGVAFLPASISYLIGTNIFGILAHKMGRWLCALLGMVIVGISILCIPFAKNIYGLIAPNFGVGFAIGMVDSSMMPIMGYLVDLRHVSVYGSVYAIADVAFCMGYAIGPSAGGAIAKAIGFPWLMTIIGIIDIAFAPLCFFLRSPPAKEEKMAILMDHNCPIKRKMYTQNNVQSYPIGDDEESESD
Chain of human Ephrin type-A Receptor 2 (EphA2), EPHA2 (gene 1969) (P29317 whole entry, looked up): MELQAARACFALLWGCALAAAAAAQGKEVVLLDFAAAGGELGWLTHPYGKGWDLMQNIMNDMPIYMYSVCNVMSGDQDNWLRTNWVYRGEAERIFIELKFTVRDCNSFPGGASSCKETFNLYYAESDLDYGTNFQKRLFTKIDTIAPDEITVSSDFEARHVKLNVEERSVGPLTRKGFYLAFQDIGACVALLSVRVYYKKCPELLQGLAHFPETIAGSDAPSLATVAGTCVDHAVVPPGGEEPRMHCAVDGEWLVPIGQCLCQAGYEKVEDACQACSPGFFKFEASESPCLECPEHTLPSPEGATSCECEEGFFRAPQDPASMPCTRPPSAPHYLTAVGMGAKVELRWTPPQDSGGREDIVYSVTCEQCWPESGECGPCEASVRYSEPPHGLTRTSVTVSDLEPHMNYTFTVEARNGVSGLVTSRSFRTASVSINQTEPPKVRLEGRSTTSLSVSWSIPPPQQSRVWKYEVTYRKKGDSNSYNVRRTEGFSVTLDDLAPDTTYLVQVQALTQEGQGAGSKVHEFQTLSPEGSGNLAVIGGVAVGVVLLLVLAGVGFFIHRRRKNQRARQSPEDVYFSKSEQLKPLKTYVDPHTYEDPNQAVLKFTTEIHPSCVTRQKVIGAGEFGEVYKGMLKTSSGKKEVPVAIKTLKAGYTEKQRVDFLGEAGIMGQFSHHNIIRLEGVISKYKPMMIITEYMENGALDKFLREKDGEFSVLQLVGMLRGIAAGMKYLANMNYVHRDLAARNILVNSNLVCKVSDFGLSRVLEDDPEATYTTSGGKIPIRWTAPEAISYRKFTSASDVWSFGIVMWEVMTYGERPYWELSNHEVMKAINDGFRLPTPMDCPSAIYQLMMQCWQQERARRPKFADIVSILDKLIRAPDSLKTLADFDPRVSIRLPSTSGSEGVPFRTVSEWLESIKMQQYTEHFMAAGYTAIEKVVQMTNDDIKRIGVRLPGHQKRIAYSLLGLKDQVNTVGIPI
Chain of rat Monoamine Oxidase, MAO-B, Central (MAOBC), Maob (gene 25750) (P19643 whole entry, looked up): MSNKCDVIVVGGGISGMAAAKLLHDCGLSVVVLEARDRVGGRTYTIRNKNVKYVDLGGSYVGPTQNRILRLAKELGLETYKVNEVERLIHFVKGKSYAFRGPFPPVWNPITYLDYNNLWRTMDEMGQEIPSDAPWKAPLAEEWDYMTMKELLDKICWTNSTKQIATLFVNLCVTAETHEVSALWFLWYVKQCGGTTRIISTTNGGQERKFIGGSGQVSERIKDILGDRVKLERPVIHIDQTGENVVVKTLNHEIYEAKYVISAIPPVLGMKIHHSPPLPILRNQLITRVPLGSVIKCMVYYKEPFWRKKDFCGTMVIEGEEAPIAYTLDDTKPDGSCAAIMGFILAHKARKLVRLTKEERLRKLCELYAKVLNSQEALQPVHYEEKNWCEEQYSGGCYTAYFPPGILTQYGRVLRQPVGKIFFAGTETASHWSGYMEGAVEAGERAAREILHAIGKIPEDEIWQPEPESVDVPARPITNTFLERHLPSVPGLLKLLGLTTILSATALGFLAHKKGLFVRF

Q: Which results are given for `O=C(Nc1ccc(Cl)cc1)Nc1ccc(Cl)c(Cl)c1`?
A: outcome [1]: inactive; outcome [2]: inactive; outcome [3]: inactive

Q: Which outcome [1] does the source give for `CCN(CC)C(=S)SSC(=S)N(CC)CC` here?
A: inactive

Q: And the outcome [4]?
A: inactive

Q: And the outcome [2]?
A: inactive

Q: What about the AC50 [5] of the same molecule?
A: 6.29 µM (active)

Q: What about the outcome [6] of the same molecule?
A: inactive

Q: With `Cc1cc(NC(=O)C(=O)O)cc(C)c1Oc1ccc(O)c2c1CCC2` as the molecule, how does the outcome [1] read?
A: inactive

Q: And the outcome [7]?
A: inactive

Q: With `CN(C)C(=O)C1(N2CCCCC2)CCN(CC[C@@]2(c3ccc(Cl)c(Cl)c3)CN(C(=O)c3ccccc3)CCO2)CC1` as the molecule, how does the outcome [1] read?
A: inactive

Q: And the AC50 [8]?
A: 4.93 µM (active)

Q: And the AC50 [9]?
A: 17.1 µM (active)

Q: What about the AC50 [3] of the same molecule?
A: 9.53 µM (active)

Q: With `O=S1(=O)CC(Cl)(Cl)C(Cl)(Cl)C1` as the molecule, how does the outcome [1] read?
A: inactive

Q: And the outcome [10]?
A: inactive

Q: And the AC50 [3]?
A: 26.1 µM (active)

Q: What about the outcome [11] of the same molecule?
A: inactive

Q: For `O=C(c1ccc(O)cc1O)c1ccc(O)cc1O`, which outcome [1] is on record?
A: inactive

Q: And the AC50 [12]?
A: 22.2 µM (active)

Q: What about the AC50 [7] of the same molecule?
A: 25 µM (active)

Q: What about the outcome [13] of the same molecule?
A: inactive

Q: And the AC50 [14]?
A: 12.9 µM (active)

Q: What about the outcome [15] of the same molecule?
A: inactive

Q: What about the AC50 [11] of the same molecule?
A: 6.91 µM (active)

Q: Which outcome [1] does the source give for `Oc1ccc2c(c1)-c1ccccc1C2` here?
A: inactive

Q: And the AC50 [7]?
A: 32.7 µM (active)

Q: What about the AC50 [14] of the same molecule?
A: 19.6 µM (active)

Q: And the AC50 [11]?
A: 0.743 µM (active)

Q: What about the outcome [16] of the same molecule?
A: inactive

Q: What about the outcome [17] of the same molecule?
A: inactive

Q: What does the source list for `NC(=NCCCCCCN=C(N)/N=C(\N)Nc1ccc(Cl)cc1)/N=C(\N)Nc1ccc(Cl)cc1`?
A: outcome [1]: inactive; AC50 [7]: 11.8 µM (active); outcome [18]: inactive; AC50 [11]: 20.5 µM (active); outcome [16]: inactive

Q: Which outcome [1] does the source give for `Cc1cccc([N+](=O)[O-])c1C` here?
A: inactive

Q: What about the outcome [19] of the same molecule?
A: inactive

Q: Which results are given for `CCOC(=O)COc1cc(-n2ncc(C(F)(F)F)c(C)c2=O)c(F)cc1Cl`?
A: outcome [1]: inactive; outcome [13]: inactive

Q: What does the source list for `CC1(C)[C@H](C(=O)OCc2cccc(Oc3ccccc3)c2)[C@@H]1C=C(Cl)Cl`?
A: outcome [1]: inactive; AC50 [20]: 15.7 µM (active)

Q: Which results are given for `COCC(C)OCC(C)OCC(C)O` (stereo not given)?
A: outcome [1]: inactive; outcome [7]: inactive; outcome [21]: inactive
